Consider 93 compounds from PubChem BioAssay AID463187 (University of Pittsburgh Molecular Library Screening Center, 2010).

The whole screen tested about 220,000 compounds, of which about 1,500 (0.68%) were called active. The sample holds actives, similar compounds and a random draw of the others, so the mix is not that of the screen.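 Rule for the calls: active = Hck-Nef kinase inhibition above about 50% (limit read from the data); inactive = inhibition below that limit.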

The target in the test is Tyrosine-protein kinase HCK (Homo sapiens) (UniProt P08631). The test is described as follows: inhibitors of Nef-activated human Hck kinase, primary screen, biochemical, Z-Lyte FRET, 384-well, Hck-YEEI (AID 463187).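 Note: 0% = DMSO with Hck plus Nef and 100% = Hck alone without Nef.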 The conditions noted are these: Recombinant Hck-YEEI plus Nef, Z-Lyte FRET kinase assay; at 20 µM; stronger effect = higher value.
Sequence of Tyrosine-protein kinase HCK (Homo sapiens) (P08631 whole entry, looked up): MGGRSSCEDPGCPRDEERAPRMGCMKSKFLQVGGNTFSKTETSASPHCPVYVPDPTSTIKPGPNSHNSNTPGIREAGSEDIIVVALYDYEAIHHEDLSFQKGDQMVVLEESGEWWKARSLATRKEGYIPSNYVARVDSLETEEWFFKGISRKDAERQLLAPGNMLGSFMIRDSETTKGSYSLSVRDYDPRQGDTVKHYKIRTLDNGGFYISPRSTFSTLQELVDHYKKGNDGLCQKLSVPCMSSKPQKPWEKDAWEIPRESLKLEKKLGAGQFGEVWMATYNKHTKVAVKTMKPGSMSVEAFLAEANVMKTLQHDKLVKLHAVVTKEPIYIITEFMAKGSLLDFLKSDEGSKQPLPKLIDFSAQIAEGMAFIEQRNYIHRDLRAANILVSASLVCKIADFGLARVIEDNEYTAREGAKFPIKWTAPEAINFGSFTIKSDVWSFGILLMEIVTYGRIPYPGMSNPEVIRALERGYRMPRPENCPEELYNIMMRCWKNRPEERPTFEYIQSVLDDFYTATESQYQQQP
By inhibition is commonly meant the change of the read-out against control, counted positive when it falls. In the case of `Cc1ccc(-n2c(C)cc(/C=N/Nc3ccc([N+](=O)[O-])cn3)c2C)c(C)c1`, the inhibition is 0.189% (inactive).

For the compound `O=C1CSC(=S)N1/N=C/c1ccc(O)c([N+](=O)[O-])c1`, the inhibition is 118% (active).

With `O=C(NC1CCCCCC1)c1cccnc1Sc1ccc(Cl)cc1`, the inhibition was 2.04% (inactive).

As for `CCOc1cc(C2C(C(=O)OC)=CN(C3CCCC3)C=C2C(=O)OC)cc(Br)c1O`, the inhibition was 1.91% (inactive).

For `Cc1cnc(C(=O)N2CCCC(C(=O)c3ccc(C(F)(F)F)cc3)C2)cn1` (stereo not drawn), the inhibition is 17.7% (inactive).

As to `CC(C)Oc1ccc(C(=O)NC(C)(C)CO)cc1`, the inhibition is 4.72% (inactive).

Take `CCCNC(=O)N1CCN(C(=O)NCCC)CC1`: the inhibition is 0.793% (inactive).

With `O=C(O)/C=C/c1cn(Cc2ccccc2)nc1-c1cccs1`, the inhibition was -1.06% (inactive).

As to `CC(=O)Nc1ccc(OCCC[n+]2cccc(C(=O)[O-])c2)cc1`, the inhibition was 12% (inactive).

On to `COCCCn1c(-c2cccs2)nc2nc3ccccc3nc21`, for which the inhibition was 67.9% (active).

As to `CC(C)(C)NC(=O)COC(=O)c1cc(Br)ccc1Cl`, the inhibition is -0.533% (inactive).

On to `O=C(NCc1ccco1)c1nn2cccnc2c1Cl`, for which the inhibition was 20.7% (inactive).

As for `O=C(O)Cc1sc(-c2ccccc2)nc1-c1cccs1`, the inhibition was -10.1% (inactive).

On to `C/C=C/C(=O)Nc1nnc(C(C)C)s1`, for which the inhibition was 6.42% (inactive).

In the case of `Cc1ccc(-n2ncc3c(=O)n(-c4ccc(C)c(C)c4)c(-c4ccco4)nc32)cc1`, the inhibition was -0.384% (inactive).

Regarding `COCC(C)NC(=O)COc1nncc2ccccc12` (stereo not drawn), the inhibition is 21.5% (inactive).

In the case of `COc1ccc(Cl)cc1S(=O)(=O)N1CCC(O)(c2ccc(Cl)cc2)CC1`, the inhibition is 3.69% (inactive).

Take `C=C(C)COc1ccc(-c2nc(N)ncc2-c2ccccc2OC)c(O)c1`: the inhibition was 68.8% (active).

For the compound `O=[N+]([O-])c1cccc(Nc2c3ccccc3nc3ccccc23)c1`, the inhibition was 64.5% (active).

In the case of `O=C1/C(=C/c2cccs2)CCC1C1CCCC1` (stereo not drawn), the inhibition is 26% (inactive).

As for `CC1CCCN(CC(O)COc2ccc3c(c2)OCO3)C1` (stereo not drawn), the inhibition is 18.9% (inactive).

In the case of `COc1ccc(C(=O)n2nc(-c3ccc(Cl)cc3)nc2N)cc1OC`, the inhibition is 81.4% (active).

As to `CC(C)n1cnc2c(Nc3cccc(Cl)c3)nc(N(CCO)CCCO)nc21`, the inhibition is 112% (active).

For the compound `C=CCSc1nc(Cc2ccc(Cl)cc2)nc2ccccc12`, the inhibition was -0.392% (inactive).

For `Clc1ccc(-n2nnnc2CN2CCCCC2)cc1Cl`, the inhibition is 2.13% (inactive).

For `Cc1nn(CC(=O)Nc2ccc(N(C)C)cc2)c(C)c1[N+](=O)[O-]`, the inhibition was 4.36% (inactive).

On to `OCCCNc1nccc(-c2cc(Nc3cccc(Cl)c3)ncn2)n1`, for which the inhibition is 17.4% (inactive).

Take `COc1cccc(CNC(=O)CCC2CCCN(Cc3ccc(OC(F)F)cc3)C2)c1` (stereo not drawn): the inhibition is 52.7% (active).

With `O=C(Nc1ccc(S(=O)(=O)Nc2nccs2)cc1)c1cc(=O)[nH]c2ccccc12`, the inhibition was 8.68% (inactive).

Take `Cc1[nH]nc(-c2ccc(OCc3cnn(-c4ccccc4)c3)cc2O)c1Oc1ccc(Cl)cc1`: the inhibition is 0.631% (inactive).

Take `O=C(N/N=C/c1ccco1)c1ccc(C(=O)N/N=C/c2ccco2)o1`: the inhibition was -0.711% (inactive).

Consider `O=C1c2ccccc2S(=O)(=O)N1CC(O)Cn1c2ccccc2c2ccccc21` (stereo not drawn), for which the inhibition was 0.294% (inactive).

Consider `Cc1cc(-c2csc(N)n2)c(C)n1-c1ccccc1`, for which the inhibition was 7.5% (inactive).

As for `Cc1cccc(N2CCN(C(=O)CN(C)S(=O)(=O)c3ccc4c(c3)CCC(=O)N4)CC2)c1C`, the inhibition was 0.348% (inactive).

As for `CCOc1ccc(C2c3[nH]c4ccccc4c3CCN2Cc2cccn2-c2ncccn2)cc1` (stereo not drawn), the inhibition was 15.4% (inactive).

`COc1ccc(CCNCC(O)Cn2ccc3ccccc32)cc1OC` (stereo not drawn): the inhibition was 37.4% (inactive).

For `O=C(COc1ccc([N+](=O)[O-])cc1)Nc1ccc(N2CCCC2)cc1`, the inhibition was 1.04% (inactive).

In the case of `CN(C)C(=S)Nc1ccc(Br)cc1Cl`, the inhibition was 14.6% (inactive).

With `CC(=O)Nc1ccc(Nc2c3ccccc3nc3ccccc23)cc1`, the inhibition is 12.8% (inactive).

With `Cc1ccc(C)c(NC(=S)NCC(c2cccnc2)N2CCOCC2)c1` (stereo not drawn), the inhibition was 0.595% (inactive).

As for `C=C(C)COc1ccc(-c2n[nH]c(C)c2-c2ccccc2)c(O)c1`, the inhibition was -0.0537% (inactive).

In the case of `O=C(COc1ccccc1F)NNC(=O)c1ccc(N2CCCCC2)c([N+](=O)[O-])c1`, the inhibition was 2.35% (inactive).

For the compound `CC(C)NC(=O)/C(C#N)=C\c1ccc(N(C)C)c(Br)c1`, the inhibition is 7.25% (inactive).

Regarding `CN(CC(=O)Nc1cccc(F)c1)CC(=O)Nc1cccc([N+](=O)[O-])c1`, the inhibition is 64.6% (active).

Consider `Cc1ccc(CN(C(=O)c2sc3ccccc3c2Cl)C2CCS(=O)(=O)C2)cc1` (stereo not drawn), for which the inhibition is 3.1% (inactive).

As for `Cc1c(C(=O)Nc2ccccc2Cl)oc2ccc(S(=O)(=O)N3CCC4(CC3)OCCO4)cc12`, the inhibition is 74.2% (active).

On to `CC(C)n1c(-c2cccs2)nc2ccccc21`, for which the inhibition was 10.6% (inactive).

For `Cc1nnc(NC(=O)CSc2nc(C3CCCCC3)nc3ccccc23)s1`, the inhibition is -0.612% (inactive).

`Cc1cc(=O)[nH]c(S)c1C#N`: the inhibition is -0.332% (inactive).

`O=C(O)CCn1cc(/C=C/C(=O)c2ccc(Cl)cc2)c(-c2cccc(Br)c2)n1`: the inhibition is 55% (active).

In the case of `O=C(N/N=C/c1ccco1)c1ccc(NC(=O)C2CC2)cc1`, the inhibition is 1.97% (inactive).

Turning to `Cc1cc(C)nc(NNC2=CC(=O)CC(C)(C)C2)n1`, the inhibition was 22.8% (inactive).

`COC(=O)COc1ccc2oc(=O)cc(C)c2c1`: the inhibition is 1.26% (inactive).

Turning to `Cc1nn(Cc2ccc(C(=O)N3N=C(C(F)F)CC3(O)C(F)F)cc2)c(C)c1[N+](=O)[O-]` (stereo not drawn), the inhibition is -2.69% (inactive).

For `CCOc1ccccc1C1C(C(=O)OC)=CN(C)C=C1C(=O)OC`, the inhibition was 71.8% (active).

Regarding `Cc1c(-c2cccc(Cl)c2)nc2ccccc2c1C(=O)OCC(=O)N(C)C1CCS(=O)(=O)C1` (stereo not drawn), the inhibition was -3.32% (inactive).

As to `Cc1cc(NC(=O)CN2C(=O)NC(CCc3ccccc3)C2=O)no1` (stereo not drawn), the inhibition was -23.9% (inactive).

Regarding `CS(=O)(=O)N(CC(=O)N1CCN(Cc2ccccc2)CC1)c1ccc2c(c1)OCCO2`, the inhibition was 1.45% (inactive).

For `CCOC(=O)c1ccc[n+](CC(=O)Nc2ccccc2OC(F)F)c1`, the inhibition was 3.79% (inactive).

Turning to `CC(CNc1ccc([N+](=O)[O-])c2cccnc12)Nc1c([N+](=O)[O-])cc(C(F)(F)F)cc1[N+](=O)[O-]` (stereo not drawn), the inhibition was -2.43% (inactive).

In the case of `Cc1ccc(/C=C/C(=O)Nc2ccc([N+](=O)[O-])c(NC(=O)/C=C/c3ccc(C)o3)c2)o1`, the inhibition is 79.2% (active).

On to `O=C(COC(=O)CSc1nnc(-c2ccc(Cl)cc2)o1)Nc1cc(Cl)cc(Cl)c1`, for which the inhibition is 3.81% (inactive).

With `COc1cccc2c1OCC(C(=O)NCc1ccc(Cl)cc1Cl)=C2`, the inhibition was 2.65% (inactive).

With `N#Cc1c(-c2ccc(F)cc2)cc(C2CC2)nc1SCC(=O)c1cccs1`, the inhibition was 3.07% (inactive).

In the case of `COc1cccc(CN(C)CC(=O)Nc2ccccc2C(=O)Nc2ccccc2)c1`, the inhibition was 4.04% (inactive).

For the compound `CCn1c(=N)c(S(=O)(=O)c2ccc(F)cc2)cc2c(=O)n3ccccc3nc21`, the inhibition was 11.1% (inactive).

On to `COc1cc(N=Cc2c(O)[nH]c3ccccc23)cc(OC)c1OC`, for which the inhibition was 34.4% (inactive).

For `CCCc1cc(=O)oc2c(C)c(O)c(CN3CCCCC3)cc12`, the inhibition was 31% (inactive).

With `CC1=NN(/C(=N\c2nnc(C)s2)Nc2ccccc2)[C@H](c2ccc(C)cc2)S1`, the inhibition was -3.06% (inactive).

For `Cc1onc(C(=O)NN)c1C(=O)N1CCN(C(c2ccccc2)c2ccccc2)CC1`, the inhibition was 16.6% (inactive).

As to `COc1ccc(/C=C2/C(=O)OCc3cc(OC)c(OC)cc32)c(OC)c1`, the inhibition is 1.93% (inactive).

In the case of `CCOC(=O)COc1cc(OCC(=O)OCC)c2c(=O)cc(-c3ccccc3)oc2c1`, the inhibition was -0.0489% (inactive).

For the compound `COC(=O)CN1C(=S)N(c2ccccc2)C(=O)C1CC(=O)Nc1ccc(Cl)cc1` (stereo not drawn), the inhibition is 2.46% (inactive).

With `CN(C)CC(C)(C)CNC(=O)c1cc(Br)cc(Br)c1O`, the inhibition is 21.9% (inactive).

Regarding `c1ccc(CSc2nnc(-c3ccco3)c(-c3ccco3)n2)cc1`, the inhibition was 61.4% (active).

Turning to `N#Cc1c(-c2cccs2)nc(SCC(=O)c2ccc(Br)cc2)[nH]c1=O`, the inhibition is 72.7% (active).

With `COc1ccc(NC(=O)COc2ccc(C(=O)OCC(=O)N(C)C3CCS(=O)(=O)C3)cc2OC)cc1` (stereo not drawn), the inhibition is -34.5% (inactive).

For the compound `CCc1ccc(CNC(=O)C2CCCN(c3nc4ccccc4o3)C2)cc1` (stereo not drawn), the inhibition is -20.1% (inactive).

For `Cc1ccc(CN(C)CC(=O)Nc2cccc([N+](=O)[O-])c2)o1`, the inhibition was -2.63% (inactive).

Consider `CCCN(CCC)c1ccc(C(O)c2nnc(-c3ccccc3)o2)cc1` (stereo not drawn), for which the inhibition is -0.222% (inactive).

Take `CC(C)OC(=O)Cn1nc(C(F)(F)F)c2c1CCCC2`: the inhibition was 22.4% (inactive).

Regarding `COc1ccccc1N=Cc1c(O)c2ccccc2oc1=O`, the inhibition was 0.48% (inactive).

For `COc1ccccc1C(=O)Nn1c(-c2cccs2)nc2ccccc2c1=O`, the inhibition is 2.4% (inactive).

Regarding `O=S(=O)(Cc1ccccc1)c1nc2ccccc2n1Cc1ccccn1`, the inhibition was 5.67% (inactive).

Consider `CC(C)Cc1nn2c(=O)cc(O)nc2s1`, for which the inhibition was 1.45% (inactive).

`O=C(Nc1ccc(S(=O)(=O)Nc2nccs2)cc1)c1cc(-c2ccncc2)nc2ccccc12`: the inhibition was 75% (active).

On to `Cc1cc(Br)ccc1SCC(=O)OCC(=O)NCc1ccc2c(c1)OCO2`, for which the inhibition was -1.74% (inactive).

As to `CCOc1ccc(N2C(=O)Nc3ccccc3C2(O)C(=O)NCc2ccco2)cc1` (stereo not drawn), the inhibition is 20.7% (inactive).

In the case of `CN(C(=O)COC(=O)c1cc(-c2ccco2)nc2ccccc12)C1CCS(=O)(=O)C1` (stereo not drawn), the inhibition is 65.3% (active).

Take `CCN(CC)c1ccc2cc(C(N)=O)/c(=N\NC(=O)c3ccncc3)oc2c1`: the inhibition was -3.77% (inactive).

As for `CCOc1ccc(-c2nc(N)ncc2-c2ccccc2OC)c(O)c1`, the inhibition is 75.3% (active).

With `CC1CCCN(CCOCCOc2ccccc2-c2ccccc2)C1` (stereo not drawn), the inhibition was 0.832% (inactive).

As for `CCOc1ccccc1Oc1cn[nH]c1-c1ccc(OC)cc1O`, the inhibition is 26.3% (inactive).
